Screening results deposited in PubChem by National Center for Advancing Translational Sciences (NCATS).
The list is not random: actives were taken first. Their share in the collection is about 9.9%.
SW480 rerep – A quantitative high throughput screen for small molecules that induce DNA re-replication in SW480 colon adenocarcinoma cells; actives 1.8% (n = 340,000); Potency, µM (top dose mostly 46.1 µM), for the others: top-dose re-replication activation, most hits filed as activators; SW480 DNA re-replication, Hoechst DNA content imaging, 48 h; note: potency is the fitted concentration of half-maximal effect; % of control where 0% means no effect; nearly all actives have a fitted effect of over 55% in size
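Per well, 250 cells were exposed to pinned compound for 48 hr. Nuclear DNA was visualised with Hoechst (40 min, 37 C) and total object intensity recorded by fluorescence scanning.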
KB-V1 cytotox – qHTS assay for MDR1-selective chemotherapeutics: Primary screen using the drug-selected MDR subline cells KB-V1; Potency, µM (doses to about 46.1 µM), usual class: cytotoxic; KB-V1 MDR cells viability, CellTiter-Glo, 72 h; actives 3.4% (n = 400,000); AID 1347076, 2019; note: potency is the fitted concentration of half-maximal effect; % is set by controls: 0 for no effect and ±100 for the full control effect; nearly all actives have a fitted effect of over 60% in size
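Drug-selected KB-V1 cells, grown in DMEM lacking phenol red with 10% FBS, receive compound titrations; after three days at 37 degrees C, surviving cell ATP is quantified by CellTiter-Glo luminescence and responses normalized and curve-fitted.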
KB-3-1 tox – qHTS assay for MDR1-selective chemotherapeutics: Primary screen using the parental adenocarcinoma cell KB-3-1 | KB-3-1 viability, CellTiter-Glo ATP luminescence, 72 h | Potency, µM (highest dose often 46.1 µM), hits mostly cytotoxic | actives 1.4% (n = 400,000) | AID 1347075, 2019; note: potency is the fitted concentration of half-maximal effect; % is set by controls: 0 for no effect and ±100 for the full control effect; nearly all actives have a fitted effect of over 60% in size
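Viability of parental KB-3-1 cells, measured by CellTiter-Glo luminescence, followed a 72 h incubation at 37 °C with pinned compounds in phenol-red-free DMEM containing 10% FBS.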
MCF10A rereplic – A quantitative high throughput screen for small molecules that induce DNA re-replication in MCF 10a normal breast cells; actives 2.9% (n = 350,000); MCF 10A DNA re-replication, Hoechst nuclear intensity, 48 h; Potency, µM (top dose mostly 46.1 µM), for the others: at the highest dose activity, positive = re-replication, most hits filed as activators; note: potency is the fitted concentration of half-maximal effect; % of control where 0% means no effect; nearly all actives have a fitted effect of over 50% in size
IL1B secr inh – qHTS for Inhibitors of Inflammasome Signaling: IL-1-beta AlphaLISA Primary Screen. AID 743279, 2014. activity change, % at 57.5 µM. THP-1 LPS/ATP IL-1B secretion, AlphaLISA, 16 h; hits give low values. actives 4.7% (n = 360,000); in the data active = activity change below about -50%; inconclusive = mostly about -30% to -49%; note: % is set by controls: 0 for no effect and ±100 for the full control effect
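THP-1 cells pretreated 1 hr with compounds (up to 57.5 uM final), then stimulated with LPS (250 ng/mL final) plus ATP (1.25 mM final); secreted IL-1B measured by AlphaLISA after 16 hr, decreased signal indicating inhibition.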
Starred values were filed as active, the others as inactive; i = inactive; ? = inconclusive; / = not tested or not shown; [ ] = remark or other dose. Unless noted, calls come from the whole dose curve; as a rule, active = well fitted curve in the direction sought with a large enough effect; inconclusive = small, poorly fitted or top-dose-only effect, or another doubt; inactive = no such curve, though single readings can be large; an effect the other way counts as inactive or inconclusive.

SMILES	SW480 rerep	KB-V1 cytotox	KB-3-1 tox	MCF10A rereplic	IL1B secr inh
O=C(NC1CCCCC1)C(c1ccco1)N(Cc1cccs1)C(=O)Cn1nnc2ccccc21 (stereo not drawn)	1%	5.2µM*	i	-5%	8
COC(=O)COc1cccc2c(=O)n(CC(=O)N3CCCCC3)ccc12	0%	i	i	-3%	-12
Cc1ccc(CSCC(=O)Nc2c(C)n(C)n(-c3ccccc3)c2=O)cc1	-2%	i	i	4%	0
Cn1c(NCCCO)nc2c(c1=O)C1(CCCCC1)Cc1ccccc1-2	0%	i	i	18µM*	-14
CCn1c(SCC(=O)NCc2ccco2)nnc1-c1cccc(N(C)C)c1	/	i	i	/	/
COc1ccc(NC(=O)Cn2c(=O)c3cc(Cl)ccc3n3nncc23)cc1	/	i	i	/	/
Cc1nc(SCC(=O)c2cc3ccccc3oc2=O)c(C#N)c(-c2ccccc2)c1C(=O)Nc1ccccc1	7.3µM*	?	i	?	0
O=C(Cn1c(=O)oc2cc(S(=O)(=O)N3CCCCC3)ccc21)Nc1cccc(Cl)c1	/	i	i	/	/
CN(c1ccc(OCCOc2ccccc2Cl)cc1)S(=O)(=O)c1ccccc1	?	16µM*	i	20%	13
O=C(NCCNC1CCC(c2ccccc2)CC1)c1ccc(F)cc1 (stereo not drawn)	14%	?	i	1%	-70*
CC1=Nc2cc(C(=O)NC3CCC(C)CC3)ccc2Sc2c(C)ccc(C)c21 (stereo not drawn)	/	0.26µM*	0.52µM*	/	/
CC(/C=N\NC(=O)Cn1c(C)nc2ccccc21)=C\c1ccccc1	-1%	?	18µM*	15%	-3
COc1ccccc1C(=O)NC(C)C(c1cccs1)N1CCN(C)CC1 (stereo not drawn)	3%	18µM*	i	-9%	0
COc1cnc(-c2ccccn2)nc1Oc1cccc(Cl)c1	3%	6.5µM*	i	1%	5
COc1ccc(OCc2cc(-c3ccc(Cl)cc3)no2)cc1	1%	i	i	22%	105
CC1CCN(C(=S)c2ccc3c(c2)OCO3)CC1	-10%	i	i	-9%	-13
O=C1N[C@@H](Cc2ccccc2)C(=O)N2[C@@H]3N(S(=O)(=O)c4ccccc4)c4ccccc4[C@]3(Br)C[C@@H]12	-54%	i	i	?	?
Cc1cc(C)cc(NC(=O)C(=O)NCC(c2ccc3c(c2)OCO3)N2CCN(C)CC2)c1 (stereo not drawn)	/	i	i	/	/
CC(C)(C)OC(=O)N1CCC(C(=O)Nc2cccc(C(=O)NCc3ccccc3)c2)CC1	-73%	i	i	?	12
CCN(CC)c1ccc2cc(C(=O)c3cccs3)c(=O)oc2c1	/	?	i	/	-52*
Cc1ccc(S(=O)(=O)N2C[C@H]3n4c(=O)ccc(=O)n4C[C@H](OC(=O)NCC4CCCCC4)[C@@]3(O)C2)cc1	/	i	?	/	-109*
COc1ccc(CCNC(=O)CSc2nnnn2C)cc1OC	2%	i	i	1%	-9
O=C(CN1CCN(Cc2ccccc2)CC1)N1CCCc2c1c(=O)oc1ccc(O)cc21	26%	15µM*	?	21µM*	36
CC1(C2CC(C(F)(F)F)n3nc(C(=O)O)cc3N2)CC1 (stereo not drawn)	-1%	i	i	2%	-7
CCn1c2ccccc2c2cc(NS(=O)(=O)c3ccccc3C)ccc21	?	?	16µM*	?	13
SMILES	SW480 rerep	KB-V1 cytotox	KB-3-1 tox	MCF10A rereplic	IL1B secr inh
CN(C)c1ccc(/C=C/c2sc3ccccc3[n+]2CCCCI)cc1	/	23µM*	?	/	/
COc1cccc(-n2c(-c3ccccc3F)nc3c(cnn3-c3ccc(C)cc3)c2=O)c1	/	i	16µM*	/	/
CCc1ccc(-c2csc(NC(=O)C3CCCO3)c2C(=O)OC(C)C)cc1 (stereo not drawn)	?	i	i	26µM*	9
N#Cc1c(N)c(C#N)c(-c2ccc3c(c2)OCO3)c2c1CCCC2	-2%	?	i	18%	21
COC(=O)c1cc2sc(Cl)cc2n1CC(=O)Nc1cc(C)cc(C)c1	/	i	i	/	/
C[C@@]12C(=O)Nc3ccccc3C(=O)N1[C@H]1c3cc(Cl)ccc3OC[C@@H]1[C@@H]2c1ccccc1	?	?	?	7.3µM*	?
Cc1ccc(-c2cc(C(=O)OCC(=O)N(C)c3c(N)n(Cc4ccccc4)c(=O)[nH]c3=O)c3ccccc3n2)o1	15%	i	i	10%	?
C=CCn1c(=S)sc2c(=O)[nH]cnc21	-4%	i	i	0%	2
O=C(NCc1cccnc1)/C(=C\c1ccc(-c2ccc(Br)cc2)o1)S(=O)(=O)c1ccccc1	15µM*	7.3µM*	?	7.3µM*	-105*
N/C(Cc1ccc([N+](=O)[O-])cc1)=N\OC(=O)Cc1ccc(Cl)cc1	0%	i	i	0%	-57*
C/C(=C\C(=O)c1ccccc1)Nc1ccc(N2CCOCC2)cc1	-14%	i	i	159%[0.0737 µM]	-21
CCc1cc(Cn2nc(-c3ccccc3)cc2C(=O)NCc2cccc(Br)c2)on1	13%	23µM*	?	?	-53*
CCc1ccc(S(=O)(=O)NC(=S)NC2CCCCC2)cc1	-3%	i	i	14%	-2
CCOC(=O)c1cc(C)sc1NC(=O)C(c1ccccc1)c1ccccc1	0%	i	i	26µM*	-8
C/C(=N\NC(=O)Cn1c(C)nc2ccccc21)c1cccs1	-2%	15µM*	i	3%	-3
COc1cccc(/C=C/C(=O)c2ccc(NS(=O)(=O)c3ccc(C)cc3)cc2)c1	?	?	i	5.8µM*	-99*
CC1(CO)COC(c2ccccc2)=N1 (stereo not drawn)	16%	i	i	-1%	-2
CC1(C)CC(=O)C(C(C2=C(O)CC(C)(C)CC2=O)c2ccc([N+](=O)[O-])cc2)C(=O)C1 (stereo not drawn)	1%	?	i	-3%	14
